Assay [1] relates to Plasmodium falciparum Sir2 (PF13_0152, Sir2A). As to the kind of experiment: Plasmodium falciparum Sir2A binding compounds – biochemical, small-molecule microarray, 635 nm fluorescence, primary screen (AID 1098).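 Further: score merges spot fluorescence intensity with its signal-to-noise ratio.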 The conditions noted are these: fluorescence 635 nm, higher = more signal.
Assay [2] can be described thus: probe aDKK1 binding to arrayed compounds – biochemical, biotinylated probe, 635/667 nm fluorescence, primary screen (AID 1099).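 Further: score merges 667nm spot fluorescence with signal to noise across triplicate slides.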 The conditions noted are these: small-molecule microarray, higher = more signal.
The nature of assay [3]: probe aCHRDL2 binding to arrayed compounds – biochemical, biotinylated probe, 635/667 nm fluorescence, primary screen (AID 1100). The conditions noted are these: small-molecule microarray, higher = more signal.
Assay [4] can be described thus: change in splice reporter luminescence, either direction, cell-based, HEK293, spliceosome inhibition project, primary screen (AID 1101).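 Further: HEK293 cells carrying a splicing-competent luciferase reporter gene; test concentration not given here.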 The following applies: HEK293 splicing luciferase reporter, 24 h, higher = more signal, called active from +8 up or from −8 down.
The target in assay [5] is Fibroblast growth factor 10 (Homo sapiens) (UniProt O15520). As to the kind of experiment: compounds binding fibroblast growth factor 10 – biochemical, small-molecule microarray, 635 nm fluorescence, primary screen (AID 1102). The conditions noted are these: FGF10 binding, fluorescence 635 nm, higher = more signal.
Assay [6] has as its system glycogen synthase kinase-3 (GSK3A per assay name; protocol says GSK3B). As to the kind of experiment: compounds binding glycogen synthase kinase-3 – biochemical, small-molecule microarray, 635 nm fluorescence, GSK3A, primary screen (AID 1103). Further: the record names both GSK3A and GSK3B. The conditions noted are these: fluorescence 635 nm, higher = more signal.
Assay [7] has as its target Epidermal growth factor receptor (Homo sapiens) (UniProt P00533). The assay can be described thus: compounds binding epidermal growth factor receptor – biochemical, small-molecule microarray, 635 nm fluorescence, primary screen (AID 1104).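 Further: score merges 667 nm emission intensity with spot signal to noise over triplicate slides.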 The conditions noted are these: EGFR binding, higher = more signal.
In assay [8] the target is Follistatin-related protein 3 (Homo sapiens) (UniProt O95633). As to the kind of experiment: compounds binding follistatin-related protein 3 – biochemical, small-molecule microarray, 635 nm fluorescence, primary screen (AID 1105).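 Further: score merges emission near 667 nm and signal to noise per printed spot across three slides.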 The conditions noted are these: FSTL3 binding, higher = more signal.
Assay [9] has as its target Dickkopf-related protein 1 (Homo sapiens) (UniProt O94907). The assay can be described thus: small molecules binding DKK1 protein – biochemical, small-molecule microarray, 635 nm fluorescence scan, primary screen (AID 1106).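 Further: score merges emission near 667 nm with signal to noise over three replicate slides.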 The conditions noted are these: higher = more signal.
The test system of assay [10] is Inhibin beta A chain (activin A). As to the kind of experiment: small molecules binding activin A – biochemical, small-molecule microarray, 635 nm fluorescence scan, primary screen (AID 1107).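 Further: mouse activin A protein probed at 4.33 µg/mL on printed slides; score merges bound-protein fluorescence near 667 nm with spot signal-to-noise.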 The conditions noted are these: INHBA, higher = more signal.
The test system of assay [11] is Human papillomavirus type 1a protein E7 (residues 44-93). As to the kind of experiment: small molecules binding HPV E7 44-93 – biochemical, small-molecule microarray, residues 44-93, 635 nm fluorescence, primary screen (AID 1108).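 Further: E7 fragment applied at 1 µg/mL in TBST for 1 h at 4 C; score combines spot fluorescence with its signal to noise ratio.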 The following applies: fluorescence 635 nm, higher = more signal.
A short description of assay [12]: hepatitis C replication reporter changes, two-sided – Huh7 cells, luciferase reporter, HCV replication inhibitor project, primary screen (AID 1109).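 Further: huh7 hepatoma cells harbouring a luciferase neomycin HCV replicon reporter; luciferase luminescence as measure of HCV replicon replication; test concentration not given here.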 The conditions noted are these: Huh7 HCV replicon luciferase reporter, 48 h; higher = more signal.
The target in assay [13] is Left-right determination factor 2 (Homo sapiens) (UniProt O00292). The assay can be described thus: small molecules binding LEFTY2 protein – biochemical, small-molecule microarray, 635 nm fluorescence scan, primary screen (AID 1110). The conditions noted are these: higher = more signal.
Assay [14] deals with Calmodulin-1 (Homo sapiens) (UniProt P0DP23). The assay can be described thus: small molecules binding calmodulin-1 with EGTA – biochemical, small-molecule microarray, Cy5-labelled CALM1, profiling panel (AID 1111).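 Further: labelled calmodulin applied in Tris saline Tween buffer holding calcium plus EGTA and DTT.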 The conditions noted are these: Cy5-CALM1 binding fluorescence, higher = more signal.
Assay [15] has the same target. As to the kind of experiment: small molecules binding Ca-loaded calmodulin-1 – biochemical, small-molecule microarray, Cy5-labelled CALM1, plus calcium, artefact control for SMM control-protein annotation, profiling panel (AID 1112).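 Further: score merges spot fluorescence with signal to noise from triplicate slides.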 The conditions noted are these: Cy5-CALM1 binding fluorescence, higher = more signal.
Assay [16] in a line: probe aWnt5a binding to arrayed compounds – biochemical, biotinylated probe, 635/667 nm fluorescence, primary screen (AID 1113).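 Further: score merges 667 nm fluorescence intensity with signal-to-noise per printed feature.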 The following applies: small-molecule microarray, higher = more signal.
Assay [17] can be described thus: probe aShh binding to arrayed compounds – biochemical, biotinylated probe, 635/667 nm fluorescence, primary screen (AID 1114).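 Further: probe is biotin-labelled aShh protein from a stem cell growth factor screen; measures binding of labelled protein to compounds printed on the slide; score merges feature fluorescence at 667 nm with signal-to-noise.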 The conditions noted are these: small-molecule microarray, higher = more signal.
Assay [18] in a line: probe aNog binding to arrayed compounds – biochemical, biotinylated probe, 635/667 nm fluorescence, primary screen (AID 1115).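 Further: probe is biotinylated aNog protein used at 0.15 µg/mL for 1 h at 4 C; z-score combines 667 nm fluorescence of each spot with its signal to noise.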 The conditions noted are these: small-molecule microarray, higher = more signal.
Assay [19] has as its target Torsin-1A-interacting protein 1 (Homo sapiens) (UniProt Q5JTV8). As to the kind of experiment: compound microarray binding of lysate hLAP1 – cell lysate, small-molecule microarray, COS7 lysate, 635/667 nm fluorescence, primary screen (AID 1116). The following applies: 635 nm fluorescence, higher = more signal.
Assay [20] deals with Alpha-bungarotoxin (Bungarus multicinctus) (UniProt P60615). The assay can be described thus: compounds binding labelled alpha-BTX control protein – biochemical, small-molecule microarray, Alexa647 label, 635/667 nm fluorescence, artefact control for SMM control protein annotation, profiling panel (AID 1117). The conditions noted are these: alpha-BTX-A647 binding fluorescence, higher = more signal.

Activity calls are given as the source filed them.

Left-right determination factor 2 (Homo sapiens), sequence (O00292 whole entry, looked up): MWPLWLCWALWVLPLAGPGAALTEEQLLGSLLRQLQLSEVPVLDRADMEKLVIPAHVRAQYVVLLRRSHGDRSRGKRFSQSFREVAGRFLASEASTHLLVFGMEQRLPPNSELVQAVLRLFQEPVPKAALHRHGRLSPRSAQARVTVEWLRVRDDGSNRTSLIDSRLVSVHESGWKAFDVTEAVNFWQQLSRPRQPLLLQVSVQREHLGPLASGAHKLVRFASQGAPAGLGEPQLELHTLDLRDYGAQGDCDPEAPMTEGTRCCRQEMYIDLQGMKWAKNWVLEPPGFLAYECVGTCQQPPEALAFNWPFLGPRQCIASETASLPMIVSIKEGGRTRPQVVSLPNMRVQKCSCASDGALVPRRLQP
Dickkopf-related protein 1 (Homo sapiens), sequence (O94907 whole entry, looked up): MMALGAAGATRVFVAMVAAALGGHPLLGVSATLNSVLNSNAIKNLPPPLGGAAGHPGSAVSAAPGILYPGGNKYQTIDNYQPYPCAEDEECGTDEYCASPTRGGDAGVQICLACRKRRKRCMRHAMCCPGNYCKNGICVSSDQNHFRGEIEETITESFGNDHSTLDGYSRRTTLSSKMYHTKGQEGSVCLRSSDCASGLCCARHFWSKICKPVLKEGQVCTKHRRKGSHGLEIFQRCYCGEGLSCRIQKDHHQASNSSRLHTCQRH
Fibroblast growth factor 10 (Homo sapiens), sequence (O15520 whole entry, looked up): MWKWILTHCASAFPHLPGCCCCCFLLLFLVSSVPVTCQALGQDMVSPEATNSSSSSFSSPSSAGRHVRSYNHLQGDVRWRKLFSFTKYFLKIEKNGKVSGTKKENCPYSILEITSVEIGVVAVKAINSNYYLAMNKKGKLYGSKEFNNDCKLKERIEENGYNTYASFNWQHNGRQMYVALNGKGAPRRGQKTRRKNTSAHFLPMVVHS
Epidermal growth factor receptor (Homo sapiens), sequence (P00533 whole entry, looked up): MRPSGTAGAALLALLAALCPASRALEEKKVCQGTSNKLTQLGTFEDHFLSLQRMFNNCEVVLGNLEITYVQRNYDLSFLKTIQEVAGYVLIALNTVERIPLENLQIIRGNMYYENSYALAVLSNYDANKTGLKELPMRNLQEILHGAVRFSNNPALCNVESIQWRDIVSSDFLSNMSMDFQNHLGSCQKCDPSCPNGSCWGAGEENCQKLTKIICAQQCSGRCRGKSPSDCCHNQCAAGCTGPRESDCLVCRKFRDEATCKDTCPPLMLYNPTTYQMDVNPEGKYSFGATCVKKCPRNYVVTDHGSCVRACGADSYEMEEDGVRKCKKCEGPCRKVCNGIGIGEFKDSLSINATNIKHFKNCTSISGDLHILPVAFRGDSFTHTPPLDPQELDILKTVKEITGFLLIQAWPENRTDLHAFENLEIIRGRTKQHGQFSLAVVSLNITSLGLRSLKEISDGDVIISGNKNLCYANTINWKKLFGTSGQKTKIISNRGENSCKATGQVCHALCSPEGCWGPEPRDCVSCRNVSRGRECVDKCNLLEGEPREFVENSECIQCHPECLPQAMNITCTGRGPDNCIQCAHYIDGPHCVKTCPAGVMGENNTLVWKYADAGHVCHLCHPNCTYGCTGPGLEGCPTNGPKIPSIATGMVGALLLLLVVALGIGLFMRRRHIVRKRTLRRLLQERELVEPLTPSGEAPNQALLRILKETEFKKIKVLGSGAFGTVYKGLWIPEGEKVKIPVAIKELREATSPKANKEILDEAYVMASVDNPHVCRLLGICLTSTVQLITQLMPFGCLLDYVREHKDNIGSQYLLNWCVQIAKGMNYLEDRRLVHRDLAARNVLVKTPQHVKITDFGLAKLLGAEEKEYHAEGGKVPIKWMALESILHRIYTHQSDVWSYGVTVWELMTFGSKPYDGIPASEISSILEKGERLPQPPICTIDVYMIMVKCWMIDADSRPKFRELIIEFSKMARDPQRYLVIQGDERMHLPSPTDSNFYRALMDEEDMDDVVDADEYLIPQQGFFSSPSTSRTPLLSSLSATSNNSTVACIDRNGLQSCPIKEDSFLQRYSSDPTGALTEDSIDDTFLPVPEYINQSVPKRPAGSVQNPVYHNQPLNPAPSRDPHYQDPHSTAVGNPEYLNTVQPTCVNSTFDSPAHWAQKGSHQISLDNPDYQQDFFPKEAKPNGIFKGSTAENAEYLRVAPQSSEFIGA
Follistatin-related protein 3 (Homo sapiens), sequence (O95633 whole entry, looked up): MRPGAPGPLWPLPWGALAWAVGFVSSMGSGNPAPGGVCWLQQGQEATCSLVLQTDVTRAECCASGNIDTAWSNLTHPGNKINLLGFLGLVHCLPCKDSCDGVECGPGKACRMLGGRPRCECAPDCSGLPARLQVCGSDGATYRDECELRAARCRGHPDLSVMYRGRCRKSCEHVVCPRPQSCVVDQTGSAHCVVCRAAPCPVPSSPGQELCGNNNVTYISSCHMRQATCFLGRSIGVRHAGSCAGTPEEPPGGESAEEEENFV
Torsin-1A-interacting protein 1 (Homo sapiens), sequence (Q5JTV8 whole entry, looked up): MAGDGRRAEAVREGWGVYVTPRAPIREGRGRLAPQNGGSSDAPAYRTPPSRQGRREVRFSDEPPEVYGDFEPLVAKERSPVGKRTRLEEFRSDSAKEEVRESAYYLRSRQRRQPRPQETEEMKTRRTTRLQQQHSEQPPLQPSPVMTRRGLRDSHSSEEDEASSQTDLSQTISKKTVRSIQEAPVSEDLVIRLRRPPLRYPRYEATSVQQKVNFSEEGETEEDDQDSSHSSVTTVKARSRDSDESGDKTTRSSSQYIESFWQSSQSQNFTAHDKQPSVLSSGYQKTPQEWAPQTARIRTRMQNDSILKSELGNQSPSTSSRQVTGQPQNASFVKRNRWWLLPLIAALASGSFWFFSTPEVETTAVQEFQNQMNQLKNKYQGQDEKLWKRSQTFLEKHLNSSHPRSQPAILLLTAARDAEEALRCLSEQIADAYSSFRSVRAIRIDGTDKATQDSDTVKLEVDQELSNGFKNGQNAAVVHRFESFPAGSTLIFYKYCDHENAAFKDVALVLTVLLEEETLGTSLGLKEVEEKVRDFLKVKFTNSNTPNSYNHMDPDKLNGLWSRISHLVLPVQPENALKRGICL
Alpha-bungarotoxin (Bungarus multicinctus), sequence (P60615 whole entry, looked up): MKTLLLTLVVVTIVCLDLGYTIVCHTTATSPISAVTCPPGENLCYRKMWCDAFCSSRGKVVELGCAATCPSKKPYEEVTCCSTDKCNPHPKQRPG

Take `COC(=O)[C@@]1(Cc2ccc(F)cc2)[C@H]2c3cc(C(=O)N(C)C)n(Cc4ccc(S(C)(=O)=O)cc4)c3C[C@H]2CN1C(=O)c1ccccc1`: the composite z-score was found to be 0.46 in [1]; 0.883 in [2]; 0.899 in assay [3]; 1.35 in [5]; 0.0364 in assay [6]; 0.603 in [7]. In addition, the composite z-score in [8] was 0.0567; in assay [9] it was -0.0071; in assay [10], 0.95; in assay [11], -0.164; in [13], 0.213; in assay [14], 2.54. Further, the composite z-score is 0.497 in assay [15]; -0.0125 in assay [16]; 0.123 in assay [17]; 1.84 in assay [18]; 2.08 in assay [19]; 0.15 in assay [20]. The z-score in assay [4] was 0.895 (inactive); in assay [12] it was -0.328.

As for `Cc1ccc(C(C)CC(O)C2C=CC3C(=O)N(C)C(=O)C3N2NC(=O)OC(C)(C)C)o1` (stereo not given), the composite z-score in [1] was 1.07; in [2], 0.202; in assay [3], 0.0719; in [5] it was 0.803; in [6], 1.29; in assay [7] it was 0.96. For the same compound, the composite z-score is 1.3 in [8]; 0.837 in assay [9]; -0.0924 in assay [10]; 0.598 in assay [11]; 1.19 in assay [13]; 1.73 in assay [14]. The composite z-score amounted to 0.0152 in assay [15]; 0.246 in assay [16]; 0.424 in assay [17]; 0.226 in assay [18]; 1.27 in assay [19]; 1.73 in [20]. Besides, the values for the z-score in assay [4] and in assay [12] were 1.92 (inactive) and 0.255, respectively.

For `COc1ccc(CCNC(=O)[C@@]2(Sc3ccc(C)cc3)CC(=O)N(C3CCCCC3)[C@@H]2c2ccc(CO)cc2I)cc1`, the composite z-score in assay [1] was 1.09; in [2] it was -0.0662; in [3], 0.44; in assay [5] it was 0.724; in assay [6], 0.974; in [7], 0.0902. Further, the composite z-score in assay [8] stood at 1.03; in assay [9], 0.0743; in [10], 0.327; in assay [11], 1.38; in assay [13], 0.0072; in assay [14], 0.99. The composite z-score in assay [15] is 0.161; in assay [16], -0.0903; in assay [17] it was 0.323; in [18], -0.158; in assay [19], 0.95; in [20] it was 0.649. The figures for the z-score in [4] and in [12] were 0.451 (inactive) and -2.77, respectively.

Turning to `O=C1O[C@H](c2ccccc2)[C@H](c2ccccc2)N2[C@H]1[C@@H](C(=O)N1CCN(c3ncccn3)CC1)[C@]1(C(=O)Nc3ccc(C#CC4=CCCCC4)cc31)[C@H]2c1ccc(O)cc1`, the composite z-score was 0.789 in [1]; -0.0869 in assay [2]; 0.566 in [3]; 0.76 in [5]; 0.754 in [6]; 0.442 in [7]. Moreover, the composite z-score in assay [8] is 0.738; in [9], -0.0441; in [10], -0.0074; in [11], 1.41; in assay [13], 0.144; in [14], 0.961. The composite z-score in [15] is 0.336; in [16] it was -0.0721; in [17], -0.221; in assay [18] it was 0.113; in assay [19], 0.792; in assay [20] it was 1.44. Besides, the z-score in assay [4] is -0.725 (inactive); in assay [12] it was -1.98.

Turning to `O=C1C[C@]2(c3ccc([N+](=O)[O-])cc3)C(=O)N(CCN3CCOCC3)c3cc(CO)ccc3[C@H]2N1C1CCCCC1`, the composite z-score is 0.781 in assay [1]; 0.42 in assay [2]; 0.828 in [3]; -0.142 in [5]; -0.587 in [6]; -0.517 in [7]. For the same compound, the composite z-score in [8] was -0.875; in assay [9], -0.877; in [10], 0.342; in assay [11], -1.26; in assay [13], -0.91; in assay [14] it was -0.146. Also, the composite z-score in [15] is 0.0884; in assay [16], -0.363; in assay [17], -0.211; in assay [18] it was -0.405; in [19] it was -0.308; in [20] it was -0.251. The figures for the z-score in [4] and in [12] were -1.05 (inactive) and -0.809, respectively.
